# Gli-Sufu antag – blocks Gli-Sufu signaling in a luciferase reporter. actives 0.74% (n = 340,000). Sufu-KO-LIGHT fibroblasts, Gli luciferase reporter luminescence. AID 588413. inhibition, % at 5 µM;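 active = inhibition above about 55%, limit read from the data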;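 also: 0% = DMSO-treated cells and 100% = wells with medium but no cells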
# esBAF inh – blocks esBAF chromatin remodeling in mouse ES cells; Bmi1-luciferase knock-in reporter, 24 h; 100% = twice the neutral-well signal; AID 602393; reporter increase, % at 12.5 µM; actives 2% (n = 350,000); in the data active = activation above about 40%; inconclusive = no clear call, values can overlap the other calls;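 also: 0% = median of the plate's neutral control wells and 100% = double that signal; a rise in the Bmi1 reporter signal indicates esBAF inhibition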
# Jurkat NFkB inh – lowers PMA/ionomycin-induced NF-kB signal in Jurkat cells; actives 0.53% (n = 330,000); PMA/ionomycin-induced NF-kB luciferase reporter, luminescence; inhibition, % at 4 µM; in the data active = inhibition above about 50%
# SMARCA2 act – SMARCA2 function activation, primary screen | actives 1% (n = 370,000) | MG213 cells, MMTV-luciferase reporter, dexamethasone, overnight | activation, % at 9.1 µM; in the data active = activation above about 7.8%;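 also: 0% = vehicle wells and 100% = reference activator wells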
# 697 NFkB inh – inhibitors of the PMA/ionomycin-induced NF-kB reporter in 697 B cells | inhibition, % at 4 µM | 697 B-cell NF-kB luciferase reporter, 16 h | AID 435022 | actives 0.33% (n = 330,000); in the data active = inhibition above about 35%
# Gli-Sufu confirm – confirmation of Gli-SUFU pathway antagonists. shares compounds with Gli-Sufu antag. Sufu-KO-LIGHT cells, Gli luciferase reporter, luminescence. inhibition, % at 5 µM. actives 40% (n = 2,500). AID 602428;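 active = mean inhibition at 5 µM reaching about 45%, limit read from the data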;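 also: plate controls were DMSO-treated cells for no effect and wells lacking cells for full effect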
# SufuKO cytotox – cytotoxicity counter-screen for Gli-SUFU antagonists; Sufu-KO-LIGHT cells cytotoxicity, ATP luminescence; AID 651994; shares compounds with Gli-Sufu antag; cytotoxicity, % at 5 µM; actives 32% (n = 2,500);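 active = mean cytotoxicity at 5 µM above about 25%, limit read from the data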;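 also: cells exposed to compound overnight for roughly 16 to 18 hours; plate controls were DMSO wells with cells for no effect and medium without cells for full effect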
# Wnt3a cs – Wnt3a reporter inhibition counter-screen; inhibition, % at 6.25 µM; shares compounds with Gli-Sufu antag; actives 20% (n = 2,500); Wnt-LIGHT cells, Wnt3a-driven luciferase reporter, luminescence; AID 651995;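 active = mean inhibition above about 25%, limit read from the data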
# SMARCA2 act conf – confirmation of SMARCA2 (BRM) function activators. activation, % at 9.1 µM. actives 30% (n = 3,500). MG213 cells, MMTV-luciferase with dexamethasone, luminescence, overnight; MG213 cells expressing E1A, Rb sequestered; DMSO wells 0%, reference activator 100%. shares compounds with SMARCA2 act. AID 652260;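 active = activation above its plate's cutoff, the mean activation of tested wells plus 3 SD, cut at about 7.9% in these data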
# VP16 Luc act – counter-screen for SMARCA2 activators: GAL4-VP16 luciferase reporter activation | shares compounds with SMARCA2 act | activation, % at 9.1 µM | actives 41% (n = 3,500) | HEK293 GAL4-VP16 pG5luc reporter, luciferase luminescence; scaled: DMSO wells 0%, SAHA wells 100% | AID 686939;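 active = activation above the solvent-only control well mean plus 3 SD, averaged across control plates, cut at about 5.2% in these data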
# An asterisk follows results filed as active; ? = inconclusive; nt = no result shown. A selection: hits, their analogues and other compounds. The true share with any hit is near 3.3%.
SMILES,Gli-Sufu antag,esBAF inh,Jurkat NFkB inh,SMARCA2 act,697 NFkB inh,SMARCA2 act conf,VP16 Luc act,others
COC(=O)[C@@H]1[C@@H](CO)[C@@H]2Cn3c(ccc(-c4cccc(F)c4)c3=O)[C@H]1N2Cc1ccncc1,nt,3.4,nt,nt,nt,nt,nt,
CCCCn1c(C)c(C(=O)O)c2cc(OC)ccc21,12.9,-6.3,-2.6,-1.9,4.4,nt,nt,
COC(=O)[C@H]1N[C@H]2c3ccc(C4=CCCC4)c(=O)n3C[C@H]2[C@@H]1CO,nt,-3.4,nt,nt,nt,nt,nt,
CNC(C)Cc1ccccc1 (stereo not drawn),-3.4,5.0,3.8,1.7,13.9,nt,nt,
C=C1C(=O)OC2C1CCC(C)C1(O)C=CC(=O)C21C (stereo not drawn),-23.2,10.2,nt,8.4*,nt,15.2*,2.2,
N#Cc1c(Br)n(C2OC(CO)C(O)C2O)c2ncnc(N)c12 (stereo not drawn),-16.8,nt,nt,62.5*,nt,52.1*,-1.5,
COc1ccccc1N1CCN(Cc2ccccc2)CC1,11.8,13.1,-9.4,0.6,-21.4,nt,nt,
COc1ccccc1N1CCN(Cc2ccc(Br)s2)CC1,57.9*,-4.4,3.1,0.8,14.3,nt,nt,Gli-Sufu confirm=13.0;SufuKO cytotox=4.5;Wnt3a cs=-16.0
COC(=O)[C@@H]1[C@@H](CO)[C@@H]2Cn3c(ccc(C4=CCCCC4)c3=O)[C@H]1N2C(=O)NC(C)C,nt,3.3,nt,nt,nt,nt,nt,
CC(Cc1ccccc1)/[N+]([O-])=C\c1ccc(C(F)(F)F)cc1 (stereo not drawn),-14.7,75.9*,-44.3,9.2*,-33.6,11.3*,6.3*,
CN(C)C(=O)Oc1ccc(OC(=O)c2ccccc2)cc1,3.0,nt,-9.8,11.3*,-16.0,8.2*,-0.5,
Cc1cccc(S(=O)(=O)N2[C@@H]3Cn4c(ccc(-c5ccncc5)c4=O)[C@H]2[C@@H](C(=O)O)[C@@H]3CO)c1,nt,-2.4,nt,nt,nt,nt,nt,
CN(C(=O)Oc1ccc(C(=O)c2ccc(Cl)cc2)cc1)c1ccccc1,48.6,nt,3.3,0.6,23.9,nt,nt,
COC(=O)[C@H]1[C@H](CO)[C@H]2Cn3c(ccc(C4=CCCCC4)c3=O)[C@@H]1N2CC1CC1,nt,-1.4,nt,nt,nt,nt,nt,
Cc1c(OC(=O)N(C)C)ccc2c1O/C(=C\c1ccco1)C2=O,-18.7,?,-30.5,8.2*,-30.0,3.6,5.9*,
Cc1cc(/C=C2\C(=O)NC(=O)N(c3ccc(Cl)cc3)C2=O)c(C)n1-c1sc2c(c1C#N)CCCC2,53.1,nt,-1.5,-0.1,-7.7,nt,nt,Gli-Sufu confirm=55.5*;SufuKO cytotox=46.8*;Wnt3a cs=-38.6
S=P1(Oc2ccccc2)Nc2ccccc2N1,-0.5,2.1,nt,12.1*,nt,5.3,3.1,
N#Cc1cn(C2OC(CO)C(O)C2O)c2ncnc(N)c12 (stereo not drawn),80.9*,nt,nt,8.5*,nt,17.3*,-3.8,Gli-Sufu confirm=97.9*;SufuKO cytotox=97.1*;Wnt3a cs=-52.5
COC1/C=C/C=C(\C)Cc2cc(O)c(Cl)c(c2)N(C)C(=O)CC(OC(=O)C(C)C)C2(C)OC2C(C)C2CC1(O)NC(=O)O2 (stereo not drawn),53.9,nt,nt,-3.1,nt,nt,nt,Gli-Sufu confirm=60.8*;SufuKO cytotox=58.1*;Wnt3a cs=-5.0
COC(=O)[C@H]1[C@H](CO)[C@H]2Cn3c(ccc(-c4ccccc4F)c3=O)[C@@H]1N2Cc1ccncc1,nt,12.3,nt,nt,nt,nt,nt,
COC(=O)[C@H]1[C@H](CO)[C@H]2Cn3c(ccc(-c4ccc(F)cc4)c3=O)[C@@H]1N2Cc1ccccc1,nt,-0.1,nt,nt,nt,nt,nt,
CCN1[C@@H]2Cn3c(ccc(-c4cccc(C(=O)N(C)C)c4)c3=O)[C@H]1[C@@H](C(=O)OC)[C@@H]2CO,nt,-8.8,nt,nt,nt,nt,nt,
O=C(Cc1ccccn1)N1CCCCN2[C@@H](CO)[C@@H](c3ccc(Br)cc3)[C@@H]2C1,nt,-3.9,nt,nt,nt,nt,nt,
COc1ccc(-c2ccc([C@H]3[C@H]4CN(C(=O)Cc5ccncc5)CCCCN4[C@H]3CO)cc2)cc1,nt,0.5,nt,nt,nt,nt,nt,
O=[N+]([O-])c1ccc(N(CCO)CCO)c2c1no[n+]2[O-],nt,-17.9,nt,15.5*,nt,13.1*,1.5,
SMILES,Gli-Sufu antag,esBAF inh,Jurkat NFkB inh,SMARCA2 act,697 NFkB inh,SMARCA2 act conf,VP16 Luc act,others
COC(=O)C1=C(C(=O)OC)SC2(S1)C(C(=O)OC)=C(C(=O)OC)Sc1c2ssc1=O,22.6,nt,nt,61.9*,nt,-9.5,8.4*,
Brc1ccc(-[n+]2c(-c3ccccc3)cc(-c3ccccc3)cc2-c2ccccc2)cc1,56.1*,-50.3,40.7,-6.5,-36.7,nt,nt,Gli-Sufu confirm=78.9*;SufuKO cytotox=7.8;Wnt3a cs=5.7
CC=Cc1ccc2n(c1=O)C[C@H]1[C@H](CO)[C@@H](C(=O)OC)[C@@H]2N1CC1CCOCC1 (mixture of isomers),nt,0.9,nt,nt,nt,nt,nt,
C=C1C(=O)C(C)=C2C(=O)N3Cc4[nH]c5ccccc5c4CC3(C(=O)OC)C12 (stereo not drawn),nt,nt,nt,9.2*,nt,6.6,2.5,
Oc1ccccc1-[n+]1c(-c2ccccc2)cc(-c2ccccc2)cc1-c1ccccc1,24.0,-13.7,20.4,0.0,-15.3,nt,nt,
O=[N+]([O-])c1cc(F)c(N2CCCC2)cc1N1CCNCC1,nt,nt,12.7,nt,-6.4,nt,nt,
Nc1c(C(=O)NCc2ccco2)c2nc3ccccc3nc2n1CCN1CCCCC1,0.7,6.7,9.2,8.8*,-7.4,4.3,-0.9,
C[C@H]1CN([C@@H](C)CO)C(=O)CCCn2cc(nn2)CO[C@H]1CN(C)C(=O)Oc1cccc2ccccc12,nt,1.9,nt,nt,nt,nt,nt,
COc1ccc(CC2C(=O)NC(C)C(=O)N(C)C3C(=O)N(C)C(Cc4ccc(O)c(c4)Oc4ccc(cc4)C3O)C(=O)NC(C)C(=O)NC(C)C(=O)N2C)cc1 (stereo not drawn),92.8*,nt,nt,-10.9,nt,nt,nt,Gli-Sufu confirm=96.0*;SufuKO cytotox=86.6*;Wnt3a cs=104.7*
Cc1cc(NC(=O)CCl)no1,-7.7,nt,9.0,8.9*,1.4,1.2,0.4,
O=C(CF)NC(NC(=S)Nc1ccccc1O)C(Cl)(Cl)Cl (stereo not drawn),86.7*,7.6,-9.9,-2.1,10.0,nt,nt,Gli-Sufu confirm=16.7;SufuKO cytotox=20.2;Wnt3a cs=-16.6
O=C(CNCc1c(F)cccc1F)N1CCC2(CC1)OCCO2,nt,nt,nt,8.6*,nt,16.4*,2.8,
CN(C)C(=O)Oc1ccc(Cl)c2ccccc12,4.0,-5.5,8.8,-3.8,0.1,nt,nt,
O=C(Nc1ccc(Cl)c(Cl)c1)c1ccco1,-22.1,59.9*,-86.6,8.2*,-79.9,3.0,9.2*,
CCN1[C@@H]2c3ccc(-c4cccc(C(=O)N(C)C)c4)c(=O)n3C[C@H]1[C@H](CO)[C@H]2C(=O)OC,nt,-10.3,nt,nt,nt,nt,nt,

# Assay outcomes from PubChem.
